# Test results: PubChem BioAssay AID1851 (National Center for Advancing Translational Sciences (NCATS), 2009)
# “And” between values parts separate entries of the source, which are not always exact repeats. Equal values may be shown once. Among all 16,000 compounds or so, about 5,100 (32%) were called active. Another 25% or so got no clear call; they are omitted. Calls come from the whole dose curve; as a rule, active = well fitted curve in the direction sought with a large enough effect; inconclusive = small, poorly fitted or top-dose-only effect, or effect the other way; inactive = no such curve, though single readings can be large or run the other way. The list shows a part of the results.
# Molecular target: Cytochrome P450 3A4 (Homo sapiens) (UniProt P08684)
# Test: Cytochrome panel assay with activity outcomes
# Details: recombinant CYP, pro-luciferin dealkylation, luminescence, p450-cyp3a4; series mostly up to 57.1 µM; activity, negative = inhibition: at the top concentration
# % is set by controls: 0 for no effect and ±100 for the full control effect.
# Chain of Cytochrome P450 3A4 (Homo sapiens) (P08684 whole entry, looked up): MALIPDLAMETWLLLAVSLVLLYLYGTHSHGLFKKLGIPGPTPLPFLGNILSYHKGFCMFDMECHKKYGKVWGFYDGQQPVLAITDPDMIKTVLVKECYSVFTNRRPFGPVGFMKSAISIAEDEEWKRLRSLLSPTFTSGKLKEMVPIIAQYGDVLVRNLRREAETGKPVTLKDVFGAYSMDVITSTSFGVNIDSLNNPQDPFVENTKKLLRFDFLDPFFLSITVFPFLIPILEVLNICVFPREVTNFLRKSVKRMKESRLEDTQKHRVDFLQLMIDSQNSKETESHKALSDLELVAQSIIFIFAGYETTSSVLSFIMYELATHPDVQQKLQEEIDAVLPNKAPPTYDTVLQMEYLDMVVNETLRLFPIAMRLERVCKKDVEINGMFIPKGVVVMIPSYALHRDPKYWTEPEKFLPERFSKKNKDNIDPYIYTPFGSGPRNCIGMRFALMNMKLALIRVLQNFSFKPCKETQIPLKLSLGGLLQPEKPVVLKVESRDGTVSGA
Structure (SMILES),AC50,"activity, negative = inhibition"
Cc1nn(C(C)C(=O)Nc2ccc(Cl)cn2)c(C)c1[N+](=O)[O-] (centres undefined),15.8 µM (active),
N#Cc1cccc(-c2nc(Nc3ccccc3)c3ccccc3n2)c1,,-48.6% (inactive)
Cc1noc(C)c1C(=O)N1CCC[C@@]2(CCN(Cc3ccccc3)C2)C1,12.6 µM (active),
CCOC(=O)c1nc2sc(C)c(C)c2c(=O)[nH]1,,-5.37% (inactive)
COc1ccc(C(=O)N2CCC3(CCCN(Cc4cc(C(F)(F)F)cc(C(F)(F)F)c4)C3)CC2)cc1,10 µM (active),
COc1ccc(NC(=O)N2CC[C@@]3(CCCN(C(=O)c4ccc(OC)cc4)C3)C2)cc1,15.8 µM (active),
CCS(=O)(=O)N1CCCC(C(=O)NCCCOC(C)C)C1 (centres undefined),,-3.86% (inactive)
O=C(O)COc1c(Cl)cc(Cl)c2cccnc12,,-9.36% [at 11.4 µM] (inactive)
C=CCNC(=O)c1ccc(Cn2c(=S)[nH]c3cc4c(cc3c2=O)OCO4)cc1,7.94 µM (active),
CCN1C(=O)[C@H]2[C@@H]3[C@H](O)C=CC(=O)[C@H]3CC[C@H]2C1=O,,-12.1% [at 11.4 µM] (inactive)
CCOc1cc(CNCCc2ccc(S(N)(=O)=O)cc2)ccc1OCc1ccc(Cl)cc1,0.398 µM (active),
COc1ccc2[nH]c3cc4c(=O)c5cc(OC)ccc5[nH]c4cc3c(=O)c2c1,,-0.294% [at 11.4 µM] (inactive)
CCOC(=O)COc1c(OC)cc(Cl)cc1C1Nc2ccccc2C(=O)N1c1cccc(C)c1 (centres undefined),3.98 µM (active),
CCN(CC)C[C@@H]1CCCCN1CC(=O)N1c2ccccc2C(=O)Nc2cccnc21,12.6 µM (active),
O=c1n(-c2ccccc2)c(=O)n2n1CC[C@H]1/C(=N\OC[C@@H](O)COCc3ccco3)[C@H]3O[C@@H]3[C@@H](O)[C@@H]12,,-24.1% [at 11.4 µM] (inactive) and -23% [at 11.4 µM] (inactive)
CCOC(=O)c1cc(-c2ccccc2)sc1NC(=O)C(C)(C)C,,2.53% (inactive)
O=c1c(-c2ccccc2)nc2cnc(N3CCNCC3)nc2n1Cc1ccc(F)cc1,3.16 µM (active),
O=C(O)CCC(O)=C1S(=O)(=O)OCCOS1(=O)=O,,2.08% [at 11.4 µM] (inactive)
O=C(NCC1CCCO1)c1ccc(CS(=O)(=O)Cc2ccc(F)cc2)o1 (centres undefined),,-19.5% (inactive)
O=C(Cc1ccc(Br)cc1)OCC(=O)c1ccc2c(c1)OCCO2,,-3.84% [at 2.29 µM] (inactive)
COc1ccc(CNc2nc(-c3ccc4c(c3)OCO4)nc3ccccc23)c(OC)c1,1.26 µM (active),
Nc1nc(N)c(N=Nc2ccc(C(=O)O)c(O)c2)c(N)n1,,-18% [at 11.4 µM] (inactive)
Cc1cnc(CNc2cc(-c3ccc(C(=O)N(C)C)cc3)ncn2)cn1,,-19% (inactive)

Structure (SMILES),AC50,"activity, negative = inhibition"
Cc1noc(C)c1-c1nc(Nc2ccncc2)c2ccccc2n1,0.316 µM (active),
Cc1ccc2c(c1)/C(=N/OC(=O)c1ccc(F)cc1)CCS2,,24.5% (inactive)
COc1ccc(OC)c(NC(=O)[C@H]2CC=CC[C@H]2C(=O)O)c1,,-12% (inactive)
N[C@H](C(=O)O)c1cc(O)cc(O)c1,12.6 µM (active),
Clc1ccc(CSc2nnc(-c3cccnc3)o2)cc1,3.16 µM (active),
N=C(N)SCC(=O)O,,-3.45% [at 11.4 µM] (inactive)
Cc1ccc(C2C(C=Nc3c(C)n(C)n(-c4ccccc4)c3=O)=C(c3ccccc3)Oc3ccccc32)cc1 (centres undefined),,-22.8% (inactive)
CC/C=C\CC[C@H](O)C1=CCCCC1=O,,-12.1% [at 11.4 µM] (inactive)
O=S(=O)(Nc1ccc(Cc2ccncc2)cc1)c1ccc(Cl)c(Cl)c1,0.398 µM (active),
CCOC(=O)N1CCC(NC(=O)CSCc2cnn(-c3ccccc3)c2-n2cccc2)CC1,12.6 µM (active),
CC(C)C[C@H](NC(=O)[C@@H](O)[C@H](N)Cc1ccccc1)C(=O)O,,-14.6% (inactive)
COc1ccccc1S(=O)(=O)Nc1ccc(-c2nnc3n2CCCCC3)cc1,14.1 µM (active),
NCCCCCc1nnc(SCc2ccccc2Cl)o1,,-28.1% (inactive)
CCOC(=O)c1cnn(-c2nc(-c3ccc(F)cc3)cs2)c1C(F)(F)F,,18.5% (inactive)
Cc1cc(C(C)(C)C)c(O)c(C)c1CC1=NCCN1,,-21.5% [at 25.6 µM] (inactive)
CCCc1nn2c(=O)c(C(c3ccc(C)cc3)c3c(O)nc4sc(CCC)nn4c3=O)c(O)nc2s1,,-0.554% [at 2.29 µM] (inactive)
FC(F)(F)c1ccccc1-c1nccc(NCCN2CCOCC2)n1,15.8 µM (active),
COCCNC(=O)COC(=O)/C=C/c1cnc2ccccc2n1,,-3.34% [at 2.29 µM] (inactive)
CCCNC(=O)OC[C@@H]1O[C@H](CCO/N=C(\C)CCN2CCc3nc(CC)c(CC)cc3C2)C=C[C@@H]1Oc1ccc(OC)cc1,3.98 µM (active),
Nc1nc(C(=O)O)c(N=Nc2ccccc2)c(=O)[nH]1,,-12.5% [at 11.4 µM] (inactive)
COC(=O)[C@@]1(Cc2ccc(F)cc2)[C@H]2c3cc(C(=O)N(C)C)n(Cc4ccc(C)o4)c3C[C@H]2CN1C(=O)c1ccccc1,2.51 µM (active),
CCCC(C(=O)Nc1nccs1)c1ccccc1 (centres undefined),12.6 µM (active),
O=C1[C@H]2[C@H]3[C@H](O)[C@H](O)C/C(=N/OCc4ccccc4)[C@@H]3CC[C@@H]2C(=O)N1Cc1ccc2c(c1)OCO2,2 µM (active),

Structure (SMILES),AC50,"activity, negative = inhibition"
Cc1ccc(/C=C/c2nnc(-c3cccs3)o2)cc1,,6.75% [at 2.29 µM] (inactive)
CN(C)c1ncc2nc(-c3cccc(C#N)c3)c(=O)n(CCC#N)c2n1,inactive,
C/C(=N\Nc1ccc([N+](=O)[O-])cc1)c1cccc(N)c1,3.55 µM (active),
CO[C@H]1COC(=O)C/C=C\[C@@H](C)COC(=O)[C@@H](C)NC(=O)C/C=C\[C@@H]1C,,14.4% [at 11.4 µM] (inactive)
CN(Cc1ccco1)c1ncncc1-c1ccccc1C(F)(F)F,1.26 µM (active),
O=C(CSc1nc2ccccc2c(=O)n1CCCC(=O)N1CCCC1)NCc1ccco1,6.31 µM (active),
N=C(N)c1ccc(N=Nc2c(O)ccc3c2[nH]c2ccccc23)cc1,,-6.87% [at 11.4 µM] (inactive)
Cc1ccc(C(=O)Nc2ccc3nccnc3c2)cc1,14.1 µM (active),
CC(C)N=C(N)/N=C(\N)Nc1ccc(Cl)cc1,,4.7% [at 25.6 µM] (inactive)
CC(C)=CCc1c2c(c3occ(-c4ccc(O)c(O)c4)c(=O)c3c1O)C=CC(C)(C)O2,,0.0575% [at 11.4 µM] (inactive)
CN(C)Cc1cc(O)c(O)c(CN(C)C)c1,,-13.7% [at 11.4 µM] (inactive)
COC(=O)\C(C(C)=O)=C(/C=C/C=C/C=C/N(C)C)N(C)C,,1.83% [at 2.29 µM] (inactive)
CCNc1ncc2nc(-c3cccs3)c(=O)n(Cc3ccc(F)cc3)c2n1,15.8 µM (active),
CCOC(=O)C[C@@H](C(=O)OCC)[C@@H]1CCCCC1=O,,-10.4% [at 11.4 µM] (inactive)
c1ccc2c(CSc3nnc(-c4ccncc4)o3)cccc2c1,15.8 µM (active),
O=c1c(-c2cccs2)nc2cncnc2n1Cc1ccccc1,6.31 µM (active),
CC(=NC1CCCCC1)c1ccccc1O,,-3.59% [at 11.4 µM] (inactive)
CN1CC(c2ccccc2)C2(COc3ccccc3C2=O)C12C(=O)Nc1ccccc12 (centres undefined),3.98 µM (active),
CNC(=S)Nc1ccc(Nc2ccccc2)cc1,,-26% (inactive)
CNc1ccc(Br)cc(C(=O)/C=C/c2ccc3c(c2)OCO3)c1=O,11.2 µM (active),
COc1ccc2nc3cc(Cl)ccc3c(Nc3ccc(O)c(CN4CCN(C)CC4)c3)c2c1,,2.77% [at 11.4 µM] (inactive)
Nc1nc(Cl)cc(N2CCC(c3cc(-c4ccc(Cl)cc4Cl)n[nH]3)CC2)n1,20 µM (active),
COc1cc(-c2nnc(SCC3(c4ccc(Br)cc4)OCCO3)o2)cc(OC)c1OC,12.6 µM (active),
